Screens from PubChem BioAssay.
An excerpt weighted towards active compounds, which were near 11% of everything screened.
NS1 inh: influenza NS1 inhibition. Potency, µM (doses to about 46.1 µM), for inactives: top-dose activity, positive = more growth. actives 0.4% (n = 270,000); calls by dose curve; also: actives are rising curves; nearly all actives have a fitted effect of over 50% in size
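A cell-based growth assay was used: compounds that relieve NS1-induced slow growth of budding yeast raise OD600. Assay medium was yeast nitrogen base with ammonium sulphate and -URA supplement, pH 6.0, with 2% galactose.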
Pf growth 48h: P. falciparum growth inhibition at 48 hours (one generation); P. falciparum luciferase growth in erythrocytes, 48 h; Potency, µM (doses to about 28.7 µM), inactives show at the top dose activity change, negative = inhibition, most hits filed as inhibitors; actives 5.9% (n = 310,000); AID 504832; also: % is scaled to controls: 0 for no effect and ±100 for the full control effect
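Luminescence readout; reporter = integrated firefly luciferase in P. falciparum. RBC culture at 2% hematocrit, 0.1% parasitemia final, 37 C/5% CO2; decreased signal taken as growth inhibition.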
AMA1 RON2 block: inhibitors of Plasmodium falciparum AMA1-RON2 interaction | actives 0.2% (n = 360,000) | Potency, µM (top dose mostly 58.2 µM), inactives show top-dose activity change, negative = inhibition, actives largely listed as inhibitors | AlphaScreen AMA1-biotinylated RON2 peptide binding | AID 720542;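 also: 0% = vehicle wells and -100% = peptide control; nearly all actives have a fitted effect of over 45% in size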
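AMA1 (3D7) with his tag at 25 nM final met compounds first, then biotinylated RON2 peptide at 25 nM; detection used donor plus acceptor beads, 10 µg/mL apiece, read by AlphaScreen after 30 min at room temperature.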
Pf growth 96h: inhibits malaria parasite growth, 96 h. P. falciparum luciferase reporter growth, 96 h. Potency, µM (series often up to 28.7 µM), for the others: at the top dose activity change, negative = inhibition, usual class: inhibitors. actives 6.9% (n = 320,000). AID 504834; also: % is scaled to controls: 0 for no effect and ±100 for the full control effect
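96 h incubation, 37 C, 5% CO2, of luciferase-reporter P. falciparum-infected RBCs (2% hematocrit, 0.05% parasitemia final) with test compounds; endpoint luminescence.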
Sm TGR block: inhibitors of Schistosoma mansoni thioredoxin glutathione reductase; Potency, µM (titrated, usually from 114 µM), for the others: top-dose activity change, negative = inhibition, hits mostly inhibitors; purified TGR, DTNB reduction, TNB absorbance 405 nm; actives 3% (n = 360,000); AID 485364; Q962Y6; also: % is scaled to controls: 0 for no effect and ±100 for the full control effect; nearly all actives have a fitted effect of over 60% in size
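Kinetic colorimetric format: TGR-catalysed, NADPH-driven DTNB reduction monitored via TNB absorbance. Enzyme dispensed at 20 nM; compound exposure 15 min at room temperature before reaction start.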
The depositor's hits bear a star; ? = inconclusive; . = no result shown; [ ] = dose if it differs, or a comment. Unless noted, calls follow the shape of the dose curve; as a rule, active = well fitted curve in the direction sought with a large enough effect; inconclusive = small, poorly fitted or top-dose-only effect, or another doubt; inactive = no such curve, though single readings can be large; an effect the other way counts as inactive or inconclusive. Potency is read from the fitted curve at half-maximal effect.

SMILES	NS1 inh	Pf growth 48h	AMA1 RON2 block	Pf growth 96h	Sm TGR block
Cc1nn(C)cc1CN1CCCC(C(=O)c2ccc(-c3ccccc3)c(F)c2)C1 (stereo not given)	-3%	15µM*	-12%	0%	-10%
CCOc1ccccc1NC(=O)C(C)Sc1nc(-c2ccccc2)c(C#N)c(=O)[nH]1 (stereo not given)	.	.	.	.	-4%
COc1ccc(S(=O)(=O)NCC(c2cccnc2)N2CCN(c3ccc(F)cc3)CC2)cc1C (stereo not given)	-82%	4.7µM*	-5%	237%	-23%
CCOC(=O)c1sc2nc(CSc3ccccc3)nc(N3CCC(C(N)=O)CC3)c2c1C	.	3.3µM*	-4%	4.1µM*	-1%
CS(=O)(=O)c1ccc(C(=O)N2CCN(C(=O)c3ccco3)CC2)cc1	.	-16%	-4%	1%	0%
COc1ccc(-c2c(-c3cc(OC)cc(OC)c3)n(C)c3ccc(-c4cccc5[nH]ccc45)cc23)cc1	.	?	-3%	?	-15%
C/C(=N\NC(=O)c1ccccc1F)c1cccc(NC(=O)c2ccc(C)cc2)c1	-3%	69%	-4%	5.2µM*	?
O=C(O)Cc1ccc(-n2cccc2)cc1	.	12%	-9%	26%	-3%
Cc1ccc(S(=O)(=O)N2CCN(CCc3ccncc3)CC2)cc1	.	.	0%	.	.
COc1ccc(CCC(=O)OCc2csc(CC(=O)Nc3ccc(C)cc3)n2)cc1OC	.	.	11%	.	.
O=C(COC(=O)c1ccc2c(c1)OCO2)Nc1ccccc1Cl	.	17%	8%	?	-6%
COc1ccc2c(ccc[n+]2CC(=O)c2ccc(C)cc2)c1	1%	?	17%	?	6%
O=[N+]([O-])c1ccc(C(O)CN2CCN(C/C=C/c3ccccc3)CC2)cc1 (stereo not given)	-3%	7.4µM*	-8%	4.1µM*	?
CCCS(=O)(=O)c1nc(S(=O)(=O)c2ccc(C)cc2)c(NC(C)c2ccccc2)s1 (stereo not given)	.	.	.	.	5µM*
COc1cc(C(CCN2CCCC(C)C2)c2c(OC)cc(OC)c3c(-c4ccccc4)cc(=O)oc23)cc(OC)c1OC (stereo not given)	-32%	7.4µM*	-17%	2.9µM*	-32%
Cc1ccccc1NS(=O)(=O)c1ccc(-c2ccc(=O)[nH]n2)o1	-2%	2%	5%	13µM*	?
CC1CCN(S(=O)(=O)c2cc(C(=O)N3CCN(c4ncccn4)CC3)ccc2Br)CC1	-13%	?	-14%	7.4µM*	5%
CN(Cc1ccccc1)C(=O)CCSc1nc(-c2ccc3c(c2)OCO3)cc(C(F)(F)F)n1	26%	9.3µM*	0%	-2%	0%
COC(=O)C1=C(c2cccc(OCc3ccccc3)c2)C[C@@H]2CC[C@H]1N2C(=O)NCc1ccccc1C(F)(F)F	.	4.1µM*	0%	?	-1%
COc1ccc(/C=C/C(=O)Nc2ccccc2F)cc1S(=O)(=O)N1CCOCC1	.	.	-1%	.	.
COc1ccc(/C=N/NC(=O)c2nn(-c3ccccc3)c(=O)c3c(N)scc23)cc1	1%	?	?	?	-16%
CCc1nnc(NS(=O)(=O)c2ccc(NC(=S)NC(=O)c3ccc(OC)c(OC)c3)cc2)s1	24%	-2%	53%	-28%	40µM*
CC1CCc2nn(CC(=O)Nc3c(F)cc(F)cc3Br)cc2C1 (stereo not given)	-2%	.	-5%	?	-1%
CCN(CC)C(=O)c1ccc(-c2ccccc2)cc1	-27%	?	-5%	?	-5%
Cc1cccc(CSc2nc3c(cc2C#N)CN(C)CC3)c1	-6%	10µM*	8%	7.4µM*	-31%
SMILES	NS1 inh	Pf growth 48h	AMA1 RON2 block	Pf growth 96h	Sm TGR block
O=C(NC(=S)NC1CCS(=O)(=O)C1)c1ccccc1 (stereo not given)	4%	-2%	0%	?	2%
Cc1ccnc(NC(=O)CCC(=O)N(CC(=O)NCc2ccc(F)cc2)c2cccc(F)c2)c1	4%	7%	-11%	32%	-4%
CN(C)c1cccc(CNC(=O)c2csc([C@@H]3C[C@H](O)[C@@H](CO)O3)n2)c1	.	.	7%	.	.
O=C(CSc1nnc(CNC(=O)c2c(F)cccc2F)o1)c1ccccc1	6%	-9%	24%	-21%	6%
CN(Cc1ccccc1Cl)C(=O)CNC(=O)C12CC3CC(CC(C3)C1)C2	.	.	1%	.	.
COc1ccc(-c2onc(C)c2-c2cnn(-c3ccccc3)c2)c(O)c1	.	12µM*	-5%	4%	12%
CCCOc1ccc(C(=O)NNC(=S)NC(C)=O)cc1	-116%	?	90%	0.33µM*	2%
O=C(c1cccc(NS(=O)(=O)c2ccc(F)c(F)c2)c1)N1CCN(C(c2ccccc2)c2ccccc2)CC1	17%	13µM*	10%	?	-7%
Cc1ccc(S(=O)(=O)N2CCC(C(=O)NCCN3CCCCCC3)CC2)cc1	-9%	12µM*	-11%	-3%	?
CC(C)c1nn2c(=O)cc(COC(=O)COc3ccccc3F)nc2s1	.	.	.	.	1%
COc1cccc(C(=O)Nc2c(C(=O)N3CCN(c4ccc(F)cc4)CC3)oc3ccccc23)c1	.	.	.	.	-9%
O=C(CN1CCC(NC(=O)c2ccccc2)CC1)NCc1ccccc1F	-7%	?	2%	5.9µM*	-1%
CC1CCN(c2ccc([N+](=O)[O-])cc2C(=O)NCC2CCCO2)CC1 (stereo not given)	-1%	-14%	?	0%	7%
O=C(NCc1cccnc1)c1nc(-c2ccccc2)n(-c2ccccc2)n1	19%	-19%	-1%	3.3µM*	-3%
O=S1(=O)CCO[C@H]2Cc3ccccc3[C@H]2N1Cc1ccccc1F	3%	0%	-26%	-40%	-21%
OCC1(Cc2ccccc2)CCCN(Cc2ccc(-c3ccco3)cc2)C1 (stereo not given)	-1%	?	-11%	?	35µM*
COc1ccc(C(C)NC(=O)C2CCN(CCCc3ccccc3)CC2)cc1OC (stereo not given)	.	.	0%	.	.
COc1ccc(Nc2cc(C)c3cc(NC(=O)Cc4ccc(Cl)cc4)ccc3n2)cc1	.	.	.	.	4%
C=CCOC(=O)C1=C[C@@H](c2ccccc2)[C@H](CCCO)[C@@H](OCC)O1	2%	3%	0%	11%	1%
Oc1c(Cl)cc(Cl)cc1/C=N/c1nccs1	-100%	6%	89%	.	6.3µM*
O=C(NC1CCCCCC1)c1ccc(CS(=O)Cc2cccc(Cl)c2)o1 (stereo not given)	-9%	-23%	-7%	?	56µM*
COCCN1C(=O)/C(=C/c2ccc(OCc3ccc(C(=O)O)cc3)c(OC)c2)SC1=Nc1ccccc1	0%	12µM*	-7%	8.3µM*	7%
O=C(Cc1ccccc1)NCC(=O)N1CCN(Cc2cccc(Cl)c2)CC1	.	.	0%	.	.
COc1ccccc1NC(=O)c1c(NCc2sccc2C)sc2c1CCCCC2	.	.	.	.	11µM*
Cc1occc1-c1nnc(SCc2cc(=O)n3cc(Br)ccc3n2)n1C	1%	8%	-6%	?	45µM*
CCOc1ccc(-c2nnc(SCC(=O)Nc3ccc(C)cc3Cl)o2)cc1	.	.	.	.	18µM*
CCn1c(=O)c2cc(C(=O)NCc3cccs3)sc2c2ccccc21	-44%	57%	0%	2.3µM*	-3%
COC(=O)c1[nH]c2ccccc2c1NC(=O)c1c(F)cccc1F	2%	-9%	2%	-14%	25%
